ELG1 DNA repair: blocks ELG1-dependent DNA repair in HEK293T cells; HEK293T ELG1-luciferase reporter, luminescence, 16 h; DNA damage induced by 5-fluorouridine; AID 504467; 2.3% of 330,000 active; Potency, µM (series often up to 46.1 µM), without a hit: top-dose activity change, negative = inhibition, actives largely listed as inhibitors; note: potency is the fitted concentration of half-maximal effect; % is set by controls: 0 for no effect and ±100 for the full control effect; nearly all actives have a fitted effect of over 55% in size
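Cells (2,000 per well) received 5-fluorouridine plus test compound or DMSO and were incubated 16 hr at 37 °C, 5% CO2. Luciferase activity was read by luminescence 30 min after ONE-Glo addition; signal suppression marked inhibition of damage-induced ELG1 function.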
RORg inh: blocks mouse ROR gamma transcriptional activity | P51450 | Drosophila S2 Gal4-RORgamma UAS-luciferase reporter, 20 h | Potency, µM (top dose mostly 53.6 µM), without a hit: at the highest dose activity change, negative = inhibition, hits mostly inhibitors | 5.4% of 310,000 active | AID 2551; note: potency is the fitted concentration of half-maximal effect; % is set by controls: 0 for no effect and ±100 for the full control effect; nearly all actives have a fitted effect of over 60% in size
Target sequence (P51450 whole entry, looked up, the tested form may be a part): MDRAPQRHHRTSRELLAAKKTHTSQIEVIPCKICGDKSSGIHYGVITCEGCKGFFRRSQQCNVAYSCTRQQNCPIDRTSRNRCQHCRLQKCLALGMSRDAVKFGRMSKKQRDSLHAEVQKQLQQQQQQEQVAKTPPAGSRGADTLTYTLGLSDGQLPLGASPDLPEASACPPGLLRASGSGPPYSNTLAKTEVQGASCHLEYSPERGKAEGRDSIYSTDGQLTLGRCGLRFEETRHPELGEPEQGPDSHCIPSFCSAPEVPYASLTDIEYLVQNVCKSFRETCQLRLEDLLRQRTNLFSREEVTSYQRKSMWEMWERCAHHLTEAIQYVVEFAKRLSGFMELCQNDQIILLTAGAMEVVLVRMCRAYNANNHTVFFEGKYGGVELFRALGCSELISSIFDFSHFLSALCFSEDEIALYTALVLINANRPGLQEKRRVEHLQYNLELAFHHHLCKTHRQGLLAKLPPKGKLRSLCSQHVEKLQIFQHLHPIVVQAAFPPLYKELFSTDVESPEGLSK
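Stably transfected Drosophila Schneider cells are the test system, with ROR gamma fused to Gal4 and luciferase under UAS control; luminescence is read after 20 hr of 700 uM copper sulfate induction at ambient temperature.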
p53 reactivation: restores transcriptional activity of mutant p53. H1299 p53-A138V BP100-luciferase reporter, luminescence, 24 h. Potency, µM (titrated, usually from 92.2 µM), for inactives: top-dose activity change, positive = activation, actives largely listed as activators. 0.063% of 320,000 active; note: potency is the fitted concentration of half-maximal effect; % of control where 0% means no effect; nearly all actives have a fitted effect of over 45% in size
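p53-null H1299 cells stably carrying temperature-sensitive p53-A138V and a BP100-luciferase reporter were pinned with compounds (4-point, 1:5 series) and held 24 hrs at 37 deg C. Luminescence was read 10 min after detection reagent.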
VP16 counter: counter-screen for ROR gamma inhibitors: Gal4-VP16 reporter. Drosophila S2 Gal4-VP16 UAS-luciferase, luminescence, 20 h. Potency, µM (top dose mostly 53.6 µM), without a hit: top-dose activity, negative = inhibition, hits mostly inhibitors. 3.5% of 310,000 active;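 note: Gal4-VP16 expression switched on by copper sulfate through the metallothionein promoter; potency is the fitted concentration of half-maximal effect; % is set by controls: 0 for no effect and ±100 for the full control effect; nearly all actives have a fitted effect of over 50% in size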
BRCA1 expr act: BRCA1 expression activation | MCF7-BRCA1-FFLuc reporter, luminescence, 48 h; response scale: scaled: vehicle 0%, 10 µM genistein 100% | Potency, µM (doses to about 46.1 µM), for the others: at the top dose activation, most hits filed as activators | 1.1% of 380,000 active | AID 624202; note: potency is the fitted concentration of half-maximal effect; nearly all actives have a fitted effect of over 80% in size
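48 h compound treatment of MCF7-BRCA1-FFLuc cells (phenol-red free MEM, 37 °C), then 15 min with luciferase substrate and luminescence imaging.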
Giardia killer: kills Giardia lamblia; Giardia lamblia trophozoite viability; activity change, % at 7.66 µM, hits read low; 0.15% of 340,000 active; AID 540267; in the data active = activity change below about -80%; inconclusive = between about -30% and that limit;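 note: parasites exposed to compound for two days anaerobically before the ATP read; % is set by controls: 0 for no effect and ±100 for the full control effect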
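Luminescent ATP signal served as the viability read-out, measured 15-30 min after adding ATP detection reagent to trophozoites that had been incubated with compounds for 48 hrs at 37 deg C anaerobically at 100 cells/well.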
* marks the source's active call; other numbers are inactive results; ? = inconclusive; / = not tested or not shown; [ ] = another dose, or the depositor's remark. Shown are actives, neighbours in structure and some others; about 7.6% of the full set was active somewhere. Unless noted, calls come from the whole dose curve; as a rule, active = well fitted curve in the direction sought with a large enough effect; inconclusive = small, poorly fitted or top-dose-only effect, or another doubt; inactive = no such curve, though single readings can be large; an effect the other way counts as inactive or inconclusive.

SMILES | ELG1 DNA repair | RORg inh | p53 reactivation | VP16 counter | BRCA1 expr act | Giardia killer
O=C(Nc1nccs1)c1cn2ccccc2n1 | ? | 2µM* | -9% | 7.1µM* | -23% | -12
Cc1ccc(-c2cc(C(=O)Nc3c(C)n(C)n(-c4ccccc4)c3=O)c3ccccc3n2)cc1 | 13µM* | / | -16% | / | -14% | 15
Nc1nc2sc3c(c2cc1C(=O)NCC(=O)O)CCCC3 | -28% | 10µM* | -10% | ? | -35% | ?
COc1cc(-c2n[nH]c(=S)n2C(C)c2ccccc2)cc(OC)c1OC (configuration not stated) | 0% | ? | -20% | 13µM* | -6% | ?
C[C@@H]1CC[C@H](O)/C=C/C(=O)O[C@H](C)CC[C@H](O)/C=C/C(=O)O1 | 1% | ? | 3% | 6.3µM* | -10% | 13
CCCCOc1ccc(C(=O)NCC(=O)NCC(c2ccc(F)cc2)N2CCOCC2)cc1 (configuration not stated) | 10% | / | -2% | / | -6% | -11
CC(C)(C)OC(=O)CNC(=O)c1[nH]cnc1C(=O)Nc1ccc(CNC(=O)OC(C)(C)C)cc1 | ? | 11µM* | 8% | ? | -82% | 6
O=C(O)CCCC(=O)NNc1ncnc2ccccc12 | 2% | ? | -7% | -1% | -28% | 21
O=C(/C=C\c1ccco1)Oc1cccc2cccnc12 | ? | 1.4µM* | 8% | 4.5µM* | -6% | -2
O=C(c1cc(Cl)ccc1Cl)N1CCN(c2ccccn2)CC1 | -1% | 0% | -16% | 6% | -19% | -8
Cc1nc2ccc(NC(=O)Nc3ccnc4cccnc34)cc2o1 | / | 39% | / | 5% | / | /
COc1ccc(NC(=S)NCCSc2ccc(Cl)cc2)c(OC)c1 | 0% | 1.1µM* | -14% | 0%[0.365 µM] | -52% | 5
NC1(N)OC(CN2C(=O)c3ccccc3C2=O)CS1 (configuration not stated) | 11% | 18% | 8% | -3% | -19% | -2
NC(N)=N/N=C/c1ccc(OCc2ccccc2)cc1 | ? | -32% | 20% | 10µM* | -57% | 7
O=S(=O)(c1ccc2c(c1)OCCO2)N1CCCN(S(=O)(=O)c2c(F)cccc2F)CC1 | ? | / | -5% | / | -10% | -12
O=C(Cc1ccccc1)Nc1ccc(N2CCCCC2)cc1 | ? | -12% | 20% | -14% | ? | -30
CCc1noc(-c2ccc(N3CCCCC3)c([N+](=O)[O-])c2)n1 | / | / | / | / | 7.1µM* | /
CCOC(=O)c1ccc2nc(Nc3nc4ccc(F)cc4s3)sc2c1 | ? | 0.79µM* | ? | -18% | ? | -5
Cc1ccc(C(=O)CC(=O)c2cc(Cl)ccc2O)cc1 | ? | ? | ? | 10µM* | -17% | -17
COc1ccc(-n2nc(C(=O)NCC(=O)NCC3COc4ccccc4O3)c3ccccc3c2=O)cc1OC (configuration not stated) | 9.2µM* | 23% | -3% | -5% | 0% | 8
COc1cccc(OCCn2cccc2/C=C2/C(=N)N3OC(C)=CC3=NC2=O)c1 | ? | -1% | -2% | -4% | 15% | -3
CCOc1ccc(NC(=O)CCC(=O)c2ccc(Br)cc2)cc1 | -13% | 1% | / | 6% | 1% | 21
O=S(=O)(Nc1ccc(Cl)nn1)c1ccccc1 | -1% | -4% | 0% | 5% | -5% | -22
C[C@H](CO)N1C[C@H](C)[C@H](CN(C)C(=O)c2ccccn2)Oc2ncc(Br)cc2C1=O | / | / | / | / | 5% | /
CCCCNC(=S)NC(=O)c1ccc(Cl)cc1Cl | ? | 16µM* | 8% | ? | ? | -2
SMILES | ELG1 DNA repair | RORg inh | p53 reactivation | VP16 counter | BRCA1 expr act | Giardia killer
CC(=O)c1ccc(S(=O)(=O)N2CCN(CCOc3ccccc3)CC2)cc1 | -31% | / | 1% | / | -20% | 11
Cc1ccc(C=NNC(=O)c2cc(-c3cccnc3)nc3ccccc23)o1 | 3% | / | 3% | / | -34% | -7
COc1cccc(OC)c1NC(=O)Cn1nc(C)c2ccccc2c1=O | 9% | -4% | 12% | -9% | 2% | -8
COc1ccc(Cn2c(=S)[nH]c3ccccc32)cc1 | 4% | 10µM* | -4% | ? | 1% | -8
Cc1ccc(NC(=O)Nc2ccc3c(c2)OCO3)c(OC(F)F)c1 | ? | -16% | 11% | 3% | 2.5µM* | -11
CCC(C(=O)OCC(=O)c1ccc(OC)cc1OC)c1ccccc1 (configuration not stated) | ? | / | ? | / | 59% | 4
CN(c1ccc(C(=O)N2CCN(Cc3ccccc3)CC2)cc1)S(=O)(=O)c1ccccc1 | ? | 36% | -3% | -2% | -27% | -7
COc1ccc(OC)c(NC(=O)NNC(=O)COc2ccc([N+](=O)[O-])cc2)c1 | 7% | -10% | -8% | 1% | -12% | -5
CCc1ccn2cc(-c3ccc4c(c3)OCO4)nc2c1 | ? | 1.1µM* | -11% | 4.5µM* | ? | ?
Cc1cccc(NC(=O)CSc2cc(C)c(C#N)c3nc4ccccc4n23)c1 | ? | 0.79µM* | 2% | ? | -5% | -19
O=P(c1ccccc1)(c1ccccc1)C(c1ccco1)N1CCOCC1 (configuration not stated) | -14% | 2.2µM* | -5% | 5% | -16% | 13
Cc1nn(-c2ccccc2)c2c1C(c1ccc([N+](=O)[O-])cc1)N1C(=N2)C(=O)Nc2ccccc21 (configuration not stated) | 23µM* | ? | -11% | -18% | -48% | -8
O=S(=O)(Cc1ccccc1)NC1c2ccccc2Oc2ccccc21 | / | / | / | / | -21% | -22
COc1cccc(C(=O)Nc2ccc3ccccc3c2)c1 | ? | ? | / | ? | 94% | -26
COc1ccc2c(-c3ccccc3)cc(SCC(N)=O)nc2c1 | -1% | -20% | -6% | -15% | -31% | -3
COc1ccc(/C=C/C(=O)c2c(C)nc3ccccn23)cc1 | ? | -8% | ? | 12% | 45% | 6
Cc1ccc(OCCn2cc(C(=S)N3CCCC3)c3ccccc32)cc1C | 17% | 6.3µM* | 7% | -2%[0.365 µM] | -33% | 15
CN(C)Cc1ccccc1 | / | -8% | / | -1% | / | /
COc1cccc(NC(=S)N(CCc2ccc(OC)c(OC)c2)Cc2ccccn2)c1 | -7% | ? | -3% | 18% | 7% | -2

Assay outcomes: PubChem BioAssay, National Center for Advancing Translational Sciences (NCATS)
